The source of these data is PubChem BioAssay AID1259415 (National Center for Advancing Translational Sciences (NCATS), 2018).

Molecules are shown by their SMILES. Out of some 410,000 compounds screened, about 18,000 (4.4%) were called active. About 7% were inconclusive and are not listed. The sample as a whole holds a higher share of actives than the screen did. Values without a mark were called inactive. Rule as the data show it: active = activity change below about -60%; inconclusive = no clear call, values can overlap the other calls; inactive = above about -39%.
% is scaled to controls: 0 for no effect and ±100 for the full control effect.

The nature of this test: qHTS Assay for inhibitors of the human cytomegalovirus (HCMV). The following applies: HFF cells, HCMV-luciferase reporter, 72 h; at 57.5 µM; hits give low values. The source says: NCGC Assay Overview: Infection with human cytomegalovirus (HCMV) continues to pose significant threats for pregnant women and immunocompromised hosts. HCMV causes serious morbidity and mortality in transplant recipients, and congenital HCMV is the leading infectious cause of mental retardation and deafness in children. In the 1990s, the annual costs associated with the disease burden of congenital CMV were estimated at around $2 billion. A HCMV vaccine is not available yet and HCMV therapies result in intolerable side effects and emergence of drug resistant viruses. […] Towards this goal we have developed and characterized a luciferase HCMV reporter that was initially used in 96 well plates and then optimized to 1536-well plates for utilization in screening of the MLSMR collection, the NGCG diversity collection and the NCGC Pharmaceutical Collection of approved and investigational drugs.
NCGC Assay Protocol Summary:
This is a cell-based assay for HCMV inhibition in HFFs cells. The screening used 2 compound doses and the HCMV-luciferase at MOI of 1 PFU/cell. Cells were treated and infected with HCMV. At 72 h post infection cell lysates were collected and luciferase activity was determined using the Glomax-Multi + Detection System (Promega, Madison, WI). Data were normalized to the controls for basal activity (buffer only) and known HCMV inhibitors Salinmoycin.
1536-well assay protocol for the assay:
(1) Add 3 ul CMV/HFF cell culture. 1000 cells/well in DMEM nirmal media.
(2) Incubate 16 hr at 37C.
(3) Add 23 nl control compound, 10uM of Salinomycin.
(4) Add 23 nl compounds in DMSO solution.
(5) Add 3 ul CMV suspension. Final 1 puf/ul, Virus stock 2000pfu/ul
(6) Incubate 72 hrs at 37C.
(7) Add 4 ul OneGlo Luc Reagent.
(8) Incubate 5 min at room temperature.
In the case of `O=C1CSC(=O)N1CCOCCN1C(=O)CSC1=O`, the activity change, negative = inhibition was 11.3%. With `Cc1cccc(NC(=S)NCc2ccc3[nH]c4c(c3c2)CCCC4)c1`, the activity change, negative = inhibition was -72.9% (active). Turning to `COC(=O)[C@H]1[C@H](CO)[C@H]2Cn3c(cccc3=O)[C@H]2N1CC1CC1`, the activity change, negative = inhibition was 3.17%.

As for `CSc1oc(-c2cccs2)nc1S(=O)(=O)c1ccc(Br)cc1`, the activity change, negative = inhibition was 29.5%. In the case of `COc1ccc2c(c1)[C@]13CCCCC1C(C2)N(C)CC3` (stereo not given in full), the activity change, negative = inhibition was -2.65%. `CCC(C)c1ccccc1NC(=O)CN(C)CC(=O)Nc1ccccc1SC` (stereo not given): the activity change, negative = inhibition was -37.9%. `CCOC(=O)N1CCc2c(sc3c2c(=O)n(Cc2ccccc2)c(=O)n3CC(=O)Nc2cccc(C)c2)C1`: the activity change, negative = inhibition is -9.95%.

For `Cc1onc(-c2c(Cl)cccc2Cl)c1C(=O)c1c[nH]c(C(=O)NC2CC2)c1`, the activity change, negative = inhibition is 16.8%. With `COC(=O)C(C)N(C#N)c1nc(C)nc(C)n1` (stereo not given), the activity change, negative = inhibition is -110% (active). With `O=[N+]([O-])c1cccc(/C([O-])=C(/C(=S)Nc2ccccc2F)[n+]2ccccc2)c1` the figure was 18%; with `COc1ccc(-c2nnc(SC(=O)N3c4ccccc4Sc4ccccc43)o2)cc1`, 10.6%. For the molecule `COc1ccc(-c2nnc(SCC(=O)Nc3ccc(C(C)C)cc3)nc2-c2ccc(OC)c(OC)c2)cc1OC`, the activity change, negative = inhibition is 2%. Consider `CCOc1ccccc1CNC(=O)Nc1cn(CC(C)C)c(=O)c2ccccc12`, for which the activity change, negative = inhibition is -2.27%. Regarding `CC(NC(=O)c1cc2c(=O)n3ccccc3nc2n(C(C)C)c1=N)c1ccccc1` (stereo not given), the activity change, negative = inhibition was 0.208%. Under `NC(=O)c1ncc(C(F)(F)F)cc1Oc1ccc(F)cc1` stands 0.451%; under `CC1=NN(Cc2ccccc2)C(=O)/C1=C/c1ccc(N(C)C)cc1`, -61.8% (active); under `CCc1nn(CC(=O)Nc2cccc(C)c2C)c(=O)c2cc3sccc3n12`, -1.56%. Consider `CC(C)S(=O)(=O)c1csc(NC(=O)Nc2ccc(Cl)cc2)c1Cl`, for which the activity change, negative = inhibition was -93.2% (active).

`COc1ccc(N(CC(=O)NCCc2ccc(Cl)cc2)S(=O)(=O)c2c(C)nn(C)c2C)cc1`: the activity change, negative = inhibition was -14.4%. Take `CC(C)(C)c1ccccc1NC(=O)CN1C(=O)NC2(CCCC2)C1=O`: the activity change, negative = inhibition is 19.2%. With `CCc1ccc(CNC(=O)c2ccc(CS(=O)c3ccc(Br)cc3)o2)cc1` (stereo not given) the figure was 10.6%. Under `N#C/C(=C(\O)CCl)c1nnc2n1CCCCC2` stands -20.4%; under `CN(c1cccc(NC(=O)Nc2ccc(Cl)cc2)c1)S(C)(=O)=O`, -81.1% (active). On to `CC(C)C[C@@H](COCc1ccc(Cl)cc1)N1CCN(C(=O)c2ccc(Cl)cc2Cl)CCC1=O`, for which the activity change, negative = inhibition was -13.1%.

As to `COc1ccc(-c2cn3c(C)c(C(=O)Nc4cc(C)cc(C)c4)sc3n2)cc1`, the activity change, negative = inhibition was 27.8%. Under `Cc1ccc(-c2nn3c(=O)cc(CN4CCN(S(=O)(=O)c5ccc(Cl)cc5)CC4)nc3s2)cc1` stands -1.44%; under `CCOC(=O)C1=C(C)NC(C)=C(C(=O)OCC)C1C1=COCCO1`, 42.6%; under `CCCC(=O)n1nc(NCc2ccc(OC)cc2)nc1NCc1ccc(OC)cc1`, -26.6%.

`C=CCOC(=O)C1=C[C@@H](c2ccccc2)C[C@@H](OCc2ccc(CO)cc2)O1`: the activity change, negative = inhibition was -2.26%.

Turning to `CCn1c(SCC(=O)N/N=C/c2ccccc2OCC(=O)O)nnc1-c1ccc(C(C)(C)C)cc1`, the activity change, negative = inhibition was 0%. For the molecule `COCCN(CCOC)c1nc(N)c2c(N)nc3c(c2c1C#N)CC(=O)N3Cc1ccc(Cl)cc1`, the activity change, negative = inhibition was 30.8%. For the molecule `Cc1[nH]nc(-c2ccc(OCc3cnn(-c4ccccc4)c3)cc2O)c1Oc1ccc(Cl)cc1`, the activity change, negative = inhibition is -95.2% (active).

Turning to `COc1ccc(Nc2ncc(C(=O)Nc3cc(C)ccc3OC)c3ccccc23)cc1`, the activity change, negative = inhibition was -108% (active). With `O=c1c2ccccc2nc2n1C(CSc1ccc(Cl)cc1)CN2` (stereo not given) the figure was 59.6%. With `Cc1ccc(NC(=O)c2oc3ccc(S(=O)(=O)N4CCCCC4)cc3c2C)cc1Cl` the figure was -4.09%. As for `COc1ccccc1NC(=O)C1CCN(C(=O)c2ccc(C(C)(C)C)cc2)CC1`, the activity change, negative = inhibition is 28.4%. Under `O=C(CN1CCSCC1)N/N=C/c1ccc(F)cc1F` stands -10.6%.

For `CC(C)c1nc(SCC(=O)Nc2cccc(C(=O)O)c2)c2c3c(sc2n1)CCCC3`, the activity change, negative = inhibition is -5.06%. Regarding `Cn1c(=O)oc2cc(S(=O)(=O)NCCC(=O)NCc3ccccc3Cl)ccc21`, the activity change, negative = inhibition was -30.3%. With `O=C(COc1ccccc1)NCc1ccc2c(c1)CCN2C(=O)c1ccc(F)cc1` the figure was -6.87%.

Consider `O=C(NCc1cccnc1)C(=O)NCC(c1cccnc1)N1CCN(c2ccccc2)CC1` (stereo not given), for which the activity change, negative = inhibition is 5.63%. Regarding `OCCC1CN(Cc2ccc3nsnc3c2)CCN1C1CCCC1` (stereo not given), the activity change, negative = inhibition is -14.5%. Under `Cc1ncn2cc(-c3ccc(Cl)cc3Cl)[nH]c(=O)c12` stands -32.3%; under `C[C@@H]1NS(=O)(=O)c2cc(Cl)ccc2O[C@@H]1c1ccccc1`, -16.5%; under `CN(Cc1cccnc1)C(=O)c1cc(COc2ccc3ncccc3c2)on1`, -81.6% (active).
